A number with no mark means an inactive call.
Compound: Cl.Cc1ncsc1CNC(=O)CCl
Assay: log2 ratio of Biotin-Ahx-Ub-VS probe labelling (fragment/DMSO); higher = less target engagement (more negative = stronger competition), active = hit call of the paper (q ≤ 0.05, log2 ratio ≤ -1)
Conditions: compound concentration: 200 uM; treatment time: 3 h
In short: (§1)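 Global-median-normalised Spectronaut label-free quantities were compared by unpaired t-test, and values are average log2 ratios of fragment over vehicle. Only proteins with ≥2 unique peptides were used. HEK293T lysate (495 µg per sample) was treated in triplicate with fragment at 200 µM or vehicle for 3 h and then with Biotin-Ahx-Ub-VS at 0.5 µM final for 1 h. Labelled DUBs were then NeutrAvidin-enriched, digested with LysC and trypsin, and run by diaPASEF LC-MS/MS.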

Sequence of UniProt Q9UPU5 (Q9UPU5 whole entry): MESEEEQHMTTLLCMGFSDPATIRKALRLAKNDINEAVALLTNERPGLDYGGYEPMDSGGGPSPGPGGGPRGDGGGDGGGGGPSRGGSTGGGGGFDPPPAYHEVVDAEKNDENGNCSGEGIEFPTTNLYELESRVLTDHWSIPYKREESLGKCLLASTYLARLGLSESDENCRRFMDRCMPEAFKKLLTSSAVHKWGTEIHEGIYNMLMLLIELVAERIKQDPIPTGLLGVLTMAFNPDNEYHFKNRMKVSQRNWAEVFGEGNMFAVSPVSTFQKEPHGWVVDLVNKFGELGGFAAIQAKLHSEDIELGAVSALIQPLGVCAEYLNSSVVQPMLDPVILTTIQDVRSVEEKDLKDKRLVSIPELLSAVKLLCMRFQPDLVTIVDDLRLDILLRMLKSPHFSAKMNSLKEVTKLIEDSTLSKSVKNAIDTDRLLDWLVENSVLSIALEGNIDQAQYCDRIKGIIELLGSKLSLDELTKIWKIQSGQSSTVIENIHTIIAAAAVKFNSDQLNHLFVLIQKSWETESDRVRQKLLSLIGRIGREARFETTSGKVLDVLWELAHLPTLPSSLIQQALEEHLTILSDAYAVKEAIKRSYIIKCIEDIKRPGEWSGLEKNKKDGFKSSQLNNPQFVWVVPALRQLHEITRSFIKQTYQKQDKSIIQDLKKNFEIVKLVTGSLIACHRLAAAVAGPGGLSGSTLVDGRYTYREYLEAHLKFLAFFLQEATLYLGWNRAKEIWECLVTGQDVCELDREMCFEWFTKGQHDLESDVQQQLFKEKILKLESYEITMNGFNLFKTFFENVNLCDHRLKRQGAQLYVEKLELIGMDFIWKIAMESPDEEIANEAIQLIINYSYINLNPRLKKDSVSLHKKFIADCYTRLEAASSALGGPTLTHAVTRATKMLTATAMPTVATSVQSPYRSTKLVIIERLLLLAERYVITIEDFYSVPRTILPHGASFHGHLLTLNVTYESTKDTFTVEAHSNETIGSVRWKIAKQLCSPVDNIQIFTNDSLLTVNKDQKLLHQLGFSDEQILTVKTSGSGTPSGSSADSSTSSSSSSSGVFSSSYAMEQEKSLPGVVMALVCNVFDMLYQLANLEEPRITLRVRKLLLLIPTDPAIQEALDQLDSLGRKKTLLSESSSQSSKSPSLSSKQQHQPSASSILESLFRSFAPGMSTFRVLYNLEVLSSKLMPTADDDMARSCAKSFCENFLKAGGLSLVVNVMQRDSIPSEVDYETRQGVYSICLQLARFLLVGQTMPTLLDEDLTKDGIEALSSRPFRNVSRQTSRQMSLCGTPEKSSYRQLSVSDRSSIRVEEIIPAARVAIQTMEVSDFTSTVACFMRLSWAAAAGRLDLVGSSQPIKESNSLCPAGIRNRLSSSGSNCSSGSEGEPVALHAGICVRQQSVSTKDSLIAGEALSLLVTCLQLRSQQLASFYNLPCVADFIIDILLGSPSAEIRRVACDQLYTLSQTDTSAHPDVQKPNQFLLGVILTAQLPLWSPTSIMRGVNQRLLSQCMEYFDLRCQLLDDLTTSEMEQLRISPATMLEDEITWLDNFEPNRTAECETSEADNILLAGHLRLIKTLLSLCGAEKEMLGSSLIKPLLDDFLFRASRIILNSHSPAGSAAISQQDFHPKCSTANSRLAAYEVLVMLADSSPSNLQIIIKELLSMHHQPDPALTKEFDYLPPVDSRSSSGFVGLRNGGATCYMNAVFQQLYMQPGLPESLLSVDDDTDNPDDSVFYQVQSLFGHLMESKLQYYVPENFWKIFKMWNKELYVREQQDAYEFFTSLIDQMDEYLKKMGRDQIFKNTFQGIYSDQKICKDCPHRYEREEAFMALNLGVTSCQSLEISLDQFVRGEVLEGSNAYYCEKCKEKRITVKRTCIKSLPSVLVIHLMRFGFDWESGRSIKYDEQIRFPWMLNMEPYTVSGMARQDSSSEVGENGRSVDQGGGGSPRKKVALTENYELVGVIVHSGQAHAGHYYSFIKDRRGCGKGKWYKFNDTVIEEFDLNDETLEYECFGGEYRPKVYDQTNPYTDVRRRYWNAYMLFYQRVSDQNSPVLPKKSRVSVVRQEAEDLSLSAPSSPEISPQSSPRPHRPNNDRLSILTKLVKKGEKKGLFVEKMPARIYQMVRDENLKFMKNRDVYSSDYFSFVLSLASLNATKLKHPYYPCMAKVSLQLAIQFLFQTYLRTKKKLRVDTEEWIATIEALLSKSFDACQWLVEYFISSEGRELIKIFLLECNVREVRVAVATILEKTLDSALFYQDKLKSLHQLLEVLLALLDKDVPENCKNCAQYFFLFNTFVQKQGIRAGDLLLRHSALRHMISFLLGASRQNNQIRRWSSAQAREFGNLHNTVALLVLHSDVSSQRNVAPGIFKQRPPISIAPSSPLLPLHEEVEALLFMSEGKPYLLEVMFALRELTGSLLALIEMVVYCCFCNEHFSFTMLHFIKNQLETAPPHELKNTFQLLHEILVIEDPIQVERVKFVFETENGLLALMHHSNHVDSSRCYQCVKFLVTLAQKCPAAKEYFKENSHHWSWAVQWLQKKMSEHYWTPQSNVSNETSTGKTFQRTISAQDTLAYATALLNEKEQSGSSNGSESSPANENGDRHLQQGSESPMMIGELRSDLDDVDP
Sequence of UniProt Q9UPT9 (Q9UPT9 whole entry): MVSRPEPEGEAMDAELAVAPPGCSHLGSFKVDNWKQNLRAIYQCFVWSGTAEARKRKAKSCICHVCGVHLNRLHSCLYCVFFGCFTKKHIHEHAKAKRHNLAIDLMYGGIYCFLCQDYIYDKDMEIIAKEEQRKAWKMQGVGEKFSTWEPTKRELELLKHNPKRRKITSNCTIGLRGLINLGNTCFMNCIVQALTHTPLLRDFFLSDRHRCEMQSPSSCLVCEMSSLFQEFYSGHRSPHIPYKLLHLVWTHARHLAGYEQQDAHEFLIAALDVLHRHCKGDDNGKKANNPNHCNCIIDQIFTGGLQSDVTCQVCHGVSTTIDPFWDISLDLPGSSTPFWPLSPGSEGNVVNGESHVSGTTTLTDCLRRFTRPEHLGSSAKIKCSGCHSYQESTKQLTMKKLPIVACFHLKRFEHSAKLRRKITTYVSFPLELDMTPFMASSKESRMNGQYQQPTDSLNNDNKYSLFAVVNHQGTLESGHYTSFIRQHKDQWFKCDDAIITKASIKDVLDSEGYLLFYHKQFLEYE
Sequence of UniProt O94966 (O94966 whole entry): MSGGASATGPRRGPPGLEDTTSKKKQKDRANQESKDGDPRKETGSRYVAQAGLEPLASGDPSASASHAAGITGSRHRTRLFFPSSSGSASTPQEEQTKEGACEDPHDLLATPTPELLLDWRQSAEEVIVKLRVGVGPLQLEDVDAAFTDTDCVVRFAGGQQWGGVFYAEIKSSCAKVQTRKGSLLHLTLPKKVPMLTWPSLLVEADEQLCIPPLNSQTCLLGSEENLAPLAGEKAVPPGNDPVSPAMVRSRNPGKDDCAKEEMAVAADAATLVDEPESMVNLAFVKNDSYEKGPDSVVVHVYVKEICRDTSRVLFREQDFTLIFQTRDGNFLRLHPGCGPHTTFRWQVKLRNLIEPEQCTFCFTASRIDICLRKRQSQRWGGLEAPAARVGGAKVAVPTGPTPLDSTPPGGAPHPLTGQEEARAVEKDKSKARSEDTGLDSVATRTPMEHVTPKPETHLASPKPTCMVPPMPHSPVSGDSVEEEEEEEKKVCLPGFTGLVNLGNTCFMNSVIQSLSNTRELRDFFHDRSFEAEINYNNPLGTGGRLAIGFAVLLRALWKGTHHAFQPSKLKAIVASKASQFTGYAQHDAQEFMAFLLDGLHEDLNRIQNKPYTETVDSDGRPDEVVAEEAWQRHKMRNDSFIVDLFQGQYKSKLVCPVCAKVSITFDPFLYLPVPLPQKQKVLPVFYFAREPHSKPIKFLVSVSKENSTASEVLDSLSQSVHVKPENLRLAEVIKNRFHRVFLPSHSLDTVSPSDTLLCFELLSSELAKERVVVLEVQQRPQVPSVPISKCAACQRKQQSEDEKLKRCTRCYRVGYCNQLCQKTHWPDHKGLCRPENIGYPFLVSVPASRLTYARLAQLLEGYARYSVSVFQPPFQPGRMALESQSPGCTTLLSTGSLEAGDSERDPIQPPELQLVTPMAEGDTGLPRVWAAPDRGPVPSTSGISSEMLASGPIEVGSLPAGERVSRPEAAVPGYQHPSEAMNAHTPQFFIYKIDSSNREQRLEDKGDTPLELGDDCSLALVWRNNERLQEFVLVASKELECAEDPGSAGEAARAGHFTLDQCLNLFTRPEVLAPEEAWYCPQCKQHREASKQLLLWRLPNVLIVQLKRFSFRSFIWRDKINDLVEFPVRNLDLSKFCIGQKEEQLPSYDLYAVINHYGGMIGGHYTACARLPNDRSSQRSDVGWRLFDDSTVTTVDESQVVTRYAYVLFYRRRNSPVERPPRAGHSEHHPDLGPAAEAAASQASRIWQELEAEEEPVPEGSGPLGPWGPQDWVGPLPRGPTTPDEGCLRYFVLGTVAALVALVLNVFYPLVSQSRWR
Sequence of UniProt Q5VVQ6 (Q5VVQ6 whole entry): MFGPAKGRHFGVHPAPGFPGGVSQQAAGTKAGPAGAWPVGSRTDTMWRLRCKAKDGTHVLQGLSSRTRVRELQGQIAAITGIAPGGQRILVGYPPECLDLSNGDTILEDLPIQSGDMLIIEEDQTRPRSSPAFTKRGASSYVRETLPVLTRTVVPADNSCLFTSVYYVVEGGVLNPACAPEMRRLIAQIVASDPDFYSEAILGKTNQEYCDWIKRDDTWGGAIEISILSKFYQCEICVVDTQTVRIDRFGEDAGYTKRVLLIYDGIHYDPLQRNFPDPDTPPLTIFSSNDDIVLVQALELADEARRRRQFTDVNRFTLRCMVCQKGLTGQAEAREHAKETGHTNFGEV
Sequence of UniProt Q8N6M0 (Q8N6M0 whole entry): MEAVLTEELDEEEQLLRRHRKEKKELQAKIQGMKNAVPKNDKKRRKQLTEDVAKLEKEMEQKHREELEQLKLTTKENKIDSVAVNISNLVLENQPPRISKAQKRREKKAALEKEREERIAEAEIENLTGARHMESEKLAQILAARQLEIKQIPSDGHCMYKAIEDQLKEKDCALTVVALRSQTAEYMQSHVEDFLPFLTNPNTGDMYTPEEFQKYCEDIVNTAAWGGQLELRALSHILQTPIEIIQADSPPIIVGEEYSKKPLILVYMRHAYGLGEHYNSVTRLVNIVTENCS

| Target | log2 ratio of Biotin-Ahx-Ub-VS probe labelling |
| --- | --- |
| YOD1 (UniProt Q5VVQ6) | -0.266 |
| UCHL5 (UniProt Q9Y5K5) | -0.0581 |
| UniProt Q9P2H5 | -0.0813 |
| USP19 (UniProt O94966) | 0.00124 |
| OTUD6B (UniProt Q8N6M0) | -0.0694 |
| USP24 (UniProt Q9UPU5) | -0.322 |
| UniProt Q9UGI0 | -0.315 |
| USP36 (UniProt Q9P275) | 0.171 |
| USP10 (UniProt Q14694) | -0.128 |
| USP47 (UniProt Q96K76) | 0.0602 |
| USP5 (UniProt P45974) | -0.209 |
| USP28 (UniProt Q96RU2) | -0.256 |
| USP46 (UniProt P62068) | 0.0828 |
| USP8 (UniProt P40818) | -0.245 |
| UCHL1 (UniProt P09936) | -0.693 |
| UniProt Q8TE49 | -0.377 |
| USP16 (UniProt Q9Y5T5) | 0.128 |
| OTUD5 (UniProt Q96G74) | -0.104 |
| PSMD7 (UniProt P51665) | -0.291 |
| USP22 (UniProt Q9UPT9) | 0.00275 |
| COPS5 (UniProt Q92905) | 0.0391 |
| USP48 (UniProt Q86UV5) | 0.0264 |
| OTUD7B (UniProt Q6GQQ9) | -0.43 |
| OTUD4 (UniProt Q01804) | -0.0939 |

Compound: ClCC(=O)N1CCCCCCC1
Assay: as above
Conditions: compound concentration: 200 uM; treatment time: 3 h
In short: as §1

| Target | log2 ratio of Biotin-Ahx-Ub-VS probe labelling |
| --- | --- |
| YOD1 (UniProt Q5VVQ6) | 0.106 |
| UCHL5 (UniProt Q9Y5K5) | -0.0659 |
| UniProt Q9P2H5 | -0.0714 |
| USP19 (UniProt O94966) | -0.175 |
| OTUD6B (UniProt Q8N6M0) | -0.286 |
| USP24 (UniProt Q9UPU5) | -0.475 |
| UniProt Q9UGI0 | 0.214 |
| USP36 (UniProt Q9P275) | -0.19 |
| USP10 (UniProt Q14694) | -0.22 |
| USP47 (UniProt Q96K76) | -0.137 |
| USP5 (UniProt P45974) | 0.18 |
| USP28 (UniProt Q96RU2) | -0.28 |
| USP46 (UniProt P62068) | -0.198 |
| USP8 (UniProt P40818) | -0.233 |
| UCHL1 (UniProt P09936) | -1.43 (active) |
| UniProt Q8TE49 | -0.312 |
| USP16 (UniProt Q9Y5T5) | -0.675 |
| OTUD5 (UniProt Q96G74) | -0.27 |
| PSMD7 (UniProt P51665) | -0.184 |
| USP22 (UniProt Q9UPT9) | -0.145 |
| COPS5 (UniProt Q92905) | 0.0347 |
| USP48 (UniProt Q86UV5) | -0.519 |
| OTUD7B (UniProt Q6GQQ9) | -0.18 |
| OTUD4 (UniProt Q01804) | -0.131 |

Compound: ClCC(=O)NC1(CCCC1)C#N
Assay: as above
Conditions: compound concentration: 200 uM; treatment time: 3 h
In short: as §1

| Target | log2 ratio of Biotin-Ahx-Ub-VS probe labelling |
| --- | --- |
| YOD1 (UniProt Q5VVQ6) | 0.0345 |
| UCHL5 (UniProt Q9Y5K5) | -0.42 |
| UniProt Q9P2H5 | -0.237 |
| USP19 (UniProt O94966) | -0.0817 |
| OTUD6B (UniProt Q8N6M0) | -0.29 |
| USP24 (UniProt Q9UPU5) | -0.116 |
| UniProt Q9UGI0 | -0.804 |
| USP36 (UniProt Q9P275) | -0.191 |
| USP10 (UniProt Q14694) | 0.0316 |
| USP47 (UniProt Q96K76) | 0.0163 |
| USP5 (UniProt P45974) | -0.00567 |
| USP28 (UniProt Q96RU2) | -0.611 |
| USP46 (UniProt P62068) | 0.0653 |
| USP8 (UniProt P40818) | -0.572 |
| UCHL1 (UniProt P09936) | -2.07 (active) |
| UniProt Q8TE49 | -1.15 (active) |
| USP16 (UniProt Q9Y5T5) | -0.0851 |
| OTUD5 (UniProt Q96G74) | -0.519 |
| PSMD7 (UniProt P51665) | -0.279 |
| USP22 (UniProt Q9UPT9) | 0.0376 |
| COPS5 (UniProt Q92905) | 0.203 |
| USP48 (UniProt Q86UV5) | -0.56 |
| OTUD7B (UniProt Q6GQQ9) | -1.84 (active) |
| OTUD4 (UniProt Q01804) | -2.71 (active) |

Compound: ClCC(=O)NCC1CCC1
Assay: as above
Conditions: compound concentration: 200 uM; treatment time: 3 h
In short: as §1

| Target | log2 ratio of Biotin-Ahx-Ub-VS probe labelling |
| --- | --- |
| YOD1 (UniProt Q5VVQ6) | 0.0106 |
| UCHL5 (UniProt Q9Y5K5) | -0.292 |
| UniProt Q9P2H5 | -0.322 |
| USP19 (UniProt O94966) | 0.0408 |
| OTUD6B (UniProt Q8N6M0) | -0.356 |
| USP24 (UniProt Q9UPU5) | 0.00205 |
| UniProt Q9UGI0 | -0.704 |
| USP36 (UniProt Q9P275) | -0.134 |
| USP10 (UniProt Q14694) | -0.0499 |
| USP47 (UniProt Q96K76) | -0.243 |
| USP5 (UniProt P45974) | -0.0477 |
| USP28 (UniProt Q96RU2) | -0.427 |
| USP46 (UniProt P62068) | 0.0564 |
| USP8 (UniProt P40818) | -0.442 |
| UCHL1 (UniProt P09936) | -1.66 (active) |
| UniProt Q8TE49 | -0.802 |
| USP16 (UniProt Q9Y5T5) | -0.131 |
| OTUD5 (UniProt Q96G74) | -0.238 |
| PSMD7 (UniProt P51665) | -0.286 |
| USP22 (UniProt Q9UPT9) | 0.219 |
| COPS5 (UniProt Q92905) | 0.0382 |
| USP48 (UniProt Q86UV5) | -0.21 |
| OTUD7B (UniProt Q6GQQ9) | -1.31 (active) |
| OTUD4 (UniProt Q01804) | -0.397 |
